Data on 54 compounds can be found in paper PMC4336329 (PLoS ONE, 2015).

Molecules are shown by their SMILES. The campaign covered roughly 310,000 compounds. About 14,000 (4.5%) showed an effect of 50% or more. The effect is printed as a negative number. Shown is part of a subset that was picked to be rich in strong results.
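Note: peak tail current of the secondary pulse compared with the same well before compound.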

The experiment deals with human ether-à-go-go-related gene (hERG) potassium channel (human, UniProt Q12809). The experiment can be described thus: primary screen, population patch clamp on CHO cells stably expressing hERG; higher = less effect of the substance.
Chain of human ether-à-go-go-related gene (hERG) potassium channel (Q12809 whole entry, looked up): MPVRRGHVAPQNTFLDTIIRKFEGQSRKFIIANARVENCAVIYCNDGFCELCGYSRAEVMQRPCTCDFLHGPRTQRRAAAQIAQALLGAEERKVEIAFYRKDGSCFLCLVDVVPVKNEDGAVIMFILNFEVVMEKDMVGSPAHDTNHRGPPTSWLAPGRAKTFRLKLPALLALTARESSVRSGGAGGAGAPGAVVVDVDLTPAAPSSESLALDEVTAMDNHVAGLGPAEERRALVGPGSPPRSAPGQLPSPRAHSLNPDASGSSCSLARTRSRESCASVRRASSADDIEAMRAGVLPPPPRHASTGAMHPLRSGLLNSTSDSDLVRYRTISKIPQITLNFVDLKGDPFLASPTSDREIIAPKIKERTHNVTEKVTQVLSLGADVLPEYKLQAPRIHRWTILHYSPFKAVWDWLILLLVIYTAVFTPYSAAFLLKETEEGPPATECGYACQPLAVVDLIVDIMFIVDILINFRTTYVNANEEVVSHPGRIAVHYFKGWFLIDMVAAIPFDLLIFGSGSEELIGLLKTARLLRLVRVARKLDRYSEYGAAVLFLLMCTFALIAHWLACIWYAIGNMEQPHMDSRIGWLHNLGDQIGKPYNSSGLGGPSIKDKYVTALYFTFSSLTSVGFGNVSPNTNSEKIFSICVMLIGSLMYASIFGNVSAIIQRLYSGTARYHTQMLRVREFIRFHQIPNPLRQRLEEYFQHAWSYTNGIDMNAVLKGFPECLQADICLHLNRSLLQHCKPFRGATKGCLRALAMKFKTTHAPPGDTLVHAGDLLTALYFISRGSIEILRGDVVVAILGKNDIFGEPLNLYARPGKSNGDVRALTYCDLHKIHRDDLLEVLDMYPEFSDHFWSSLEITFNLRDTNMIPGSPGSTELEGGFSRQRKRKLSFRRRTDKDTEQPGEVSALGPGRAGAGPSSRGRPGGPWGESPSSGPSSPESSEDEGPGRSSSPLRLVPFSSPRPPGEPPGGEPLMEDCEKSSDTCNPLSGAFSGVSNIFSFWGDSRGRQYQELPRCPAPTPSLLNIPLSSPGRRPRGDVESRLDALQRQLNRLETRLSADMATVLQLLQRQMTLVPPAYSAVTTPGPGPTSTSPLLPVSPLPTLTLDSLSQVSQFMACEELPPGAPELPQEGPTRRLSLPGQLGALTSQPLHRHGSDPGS
In the case of `O=C(Nc1cccnc1Cl)c1cc2c(s1)-c1ccccc1OC2`, the “hERG current change (%, negative = inhibition) at 10uM” value came to -3.48%.

As to `CC(C)c1ccc(/C=C2\SC(=O)N(CC(=O)NC3C=CS(=O)(=O)C3)C2=O)cc1` (stereo not drawn), the “hERG current change (%, negative = inhibition) at 10uM” value is given as 5.89%.

Take `CCCCn1c(SCc2cccc([N+](=O)[O-])c2)nc2ccsc2c1=O`: the “hERG current change (%, negative = inhibition) at 10uM” value is listed as 10%.

For `CCOc1ccc(CN2CCN(C(=O)c3cccc(F)c3)CC2)cc1.O=C(O)C(=O)O`, the “hERG current change (%, negative = inhibition) at 10uM” value is on record as -62%.

For the compound `CCN(CC)CCCNC(=O)c1cc2c(=O)n(CC)c3ccccc3c2s1`, the “hERG current change (%, negative = inhibition) at 10uM” value is on record as -14.9%.

`CSc1nnc(-c2sc3cc(Cl)ccc3c2Cl)n1C`: the “hERG current change (%, negative = inhibition) at 10uM” value is 0.137%.

For `Cc1cccc(CN2CCN(Cc3cccc(-n4cccn4)c3)CC2CCO)n1` (stereo not drawn), the “hERG current change (%, negative = inhibition) at 10uM” value is on record as -45.7%.

Turning to `COc1ccccc1N(C(=O)c1csnn1)C(C(=O)NC1CCCC1)c1ccccc1` (stereo not drawn), the “hERG current change (%, negative = inhibition) at 10uM” value is -1.69%.

Take `CCOC(=O)C1CCN(S(=O)(=O)c2ccc3c4c(cccc24)C(=O)N3)CC1`: the “hERG current change (%, negative = inhibition) at 10uM” value is listed as -54.6%.

For `CN1CCN(C(=O)c2cccc(S(=O)(=O)N3CCCCC3)c2)CC1`, the “hERG current change (%, negative = inhibition) at 10uM” value is given as -7.44%.

Regarding `COCCn1c(SCC(=O)N2CCC(C)CC2)nc2ccccc2c1=O`, the “hERG current change (%, negative = inhibition) at 10uM” value is reported as -62.8%.

For `COc1ccc(CCNC(=O)c2c(O)c3ccccc3[nH]c2=O)cc1`, the “hERG current change (%, negative = inhibition) at 10uM” value is 15.4%.

Regarding `COc1ccc(N2CCN(c3nc4c(c(=O)[nH]c(=O)n4C)n3Cc3cccc(C)c3)CC2)cc1`, the “hERG current change (%, negative = inhibition) at 10uM” value was -14.2%.

As for `COc1ccc(/C=N/NC(=O)c2ccc(N(C)S(=O)(=O)c3ccccc3)cc2)c(OC)c1`, the “hERG current change (%, negative = inhibition) at 10uM” value is reported as 6.66%.

In the case of `Cc1cc(C)nc(SCc2nnc(SCC(=O)NCc3ccco3)n2-c2ccccc2)n1`, the “hERG current change (%, negative = inhibition) at 10uM” value is -14.5%.

Turning to `Cc1cc(C)nc(/N=C(\N)Nc2ccc(S(=O)(=O)Nc3nccc(C)n3)cc2)n1`, the “hERG current change (%, negative = inhibition) at 10uM” value is 19.8%.

As for `NNC(=O)CSCc1ccc(Cl)cc1Cl`, the “hERG current change (%, negative = inhibition) at 10uM” value was -2%.

For the compound `COc1cc2oc(=O)cc(C)c2c(OC)c1OC`, the “hERG current change (%, negative = inhibition) at 10uM” value is 17.9%.

In the case of `COc1cccc(NC(=O)c2ccc(-c3ccc([N+](=O)[O-])cc3)o2)c1`, the “hERG current change (%, negative = inhibition) at 10uM” value was -36.2%.

`CCOc1ccc(Nc2nc(N)c3ccccc3n2)cc1.Cl`: the “hERG current change (%, negative = inhibition) at 10uM” value was found to be -41.8%.

Regarding `CN1/C(=C\C(=O)CSc2nnc(NCc3ccccc3)s2)C(C)(C)c2ccccc21`, the “hERG current change (%, negative = inhibition) at 10uM” value was -13.1%.

In the case of `Cc1nc2scc(C)n2c(=O)c1S(=O)(=O)NCC1CCN(Cc2ccc(F)cc2)CC1`, the “hERG current change (%, negative = inhibition) at 10uM” value stood at -49.7%.

As for `CN1C[C@H](C(=O)N[C@]2(C)O[C@@]3(O)[C@@H]4CCCN4C(=O)[C@H](Cc4ccccc4)N3C2=O)CC2c3cccc4[nH]cc(c34)C[C@H]21.O=C(O)C(O)C(O)C(=O)O` (stereo partly drawn), the “hERG current change (%, negative = inhibition) at 10uM” value is 2.03%.

Take `O=C(CCNC(=O)c1ccc(Cl)cc1)Nc1cccc(S(=O)(=O)N2CCCCCC2)c1`: the “hERG current change (%, negative = inhibition) at 10uM” value is -57.3%.

For the compound `c1ccc(-c2nc(NCC3CCCO3)c3ccccc3n2)nc1` (stereo not drawn), the “hERG current change (%, negative = inhibition) at 10uM” value stood at -23.3%.

Turning to `CCOc1ccc2c(c1)-c1c(ssc1=S)C(C)(C)N2`, the “hERG current change (%, negative = inhibition) at 10uM” value stood at 4.44%.

As for `O=S(=O)(Cc1ccccc1)N1CCCC(c2nc(-c3ccc(F)cc3)no2)C1` (stereo not drawn), the “hERG current change (%, negative = inhibition) at 10uM” value is listed as -3.59%.

For the compound `COc1ccc(OC)c(NC(=O)COC(=O)Cn2nnc(-c3ccccc3)n2)c1`, the “hERG current change (%, negative = inhibition) at 10uM” value is given as 2.66%.

Regarding `CCOC(=O)N1CCN(S(=O)(=O)c2ccc(C(=O)N(CCCN(C)C)c3nc4ccc(OC)cc4s3)cc2)CC1.Cl`, the “hERG current change (%, negative = inhibition) at 10uM” value is reported as -73.5%.

As to `CN(CC(=O)Nc1ccc(F)cc1)C(=O)COc1ncnc2ccccc12`, the “hERG current change (%, negative = inhibition) at 10uM” value is listed as -19.3%.

In the case of `CCC(C(=O)NCCC1=CCCCC1)n1nc(C)c2c(C)n(-c3ccccc3)nc2c1=O` (stereo not drawn), the “hERG current change (%, negative = inhibition) at 10uM” value was found to be -48.6%.

In the case of `O=C(NCc1cccnc1)C(=O)NCC1CCCO1` (stereo not drawn), the “hERG current change (%, negative = inhibition) at 10uM” value was 21.5%.

For the compound `Cc1nc2ccccc2c(=O)n1/N=C/c1ccc(O)cc1O`, the “hERG current change (%, negative = inhibition) at 10uM” value is recorded as 10.4%.

With `Cc1ccc(N2C(=O)CC(=O)NC2=O)cc1`, the “hERG current change (%, negative = inhibition) at 10uM” value is reported as -16.9%.

In the case of `N#Cc1cn(-c2ccccc2)nc1-c1ccccc1`, the “hERG current change (%, negative = inhibition) at 10uM” value was 0.313%.

Turning to `O=C(Nc1ccc(F)cc1F)N1CCN(c2ncccn2)CC1`, the “hERG current change (%, negative = inhibition) at 10uM” value is recorded as -8.77%.

As for `CCc1ccc(OCC(O)CN2CCCC2)cc1.Cl` (stereo not drawn), the “hERG current change (%, negative = inhibition) at 10uM” value is on record as -13.8%.

Take `O=C(Nc1nc2ccccc2[nH]1)c1ccc(F)c(S(=O)(=O)N2CCOCC2)c1`: the “hERG current change (%, negative = inhibition) at 10uM” value was -50.3%.

Take `COC(=O)c1cc(S(=O)(=O)NCC2CCN(Cc3ccc(F)cc3)CC2)c[nH]1`: the “hERG current change (%, negative = inhibition) at 10uM” value is -57%.

On to `COc1ccc(Nc2nc(C)c(-c3ccccc3)s2)cc1`, for which the “hERG current change (%, negative = inhibition) at 10uM” value is 14.9%.

With `Cc1cc(C)c2c(=O)[nH]c(SCC(=O)Nc3ccc(N(C)C)cc3)nc2n1`, the “hERG current change (%, negative = inhibition) at 10uM” value was determined as -2.77%.

For `CC(C(=O)Nc1ccccc1-c1ccccc1)N1CCN(C(=O)c2ccccc2)CC1` (stereo not drawn), the “hERG current change (%, negative = inhibition) at 10uM” value is -66.9%.

Consider `O=C(C1CC(=O)N(c2ccccc2)C1)N1CCN(c2ccccc2F)CC1` (stereo not drawn), for which the “hERG current change (%, negative = inhibition) at 10uM” value is -13.4%.

Regarding `COc1ccc(OC)c(-n2nnnc2SCC(=O)NCCc2ccccc2)c1`, the “hERG current change (%, negative = inhibition) at 10uM” value came out at -20.3%.

For `O=C(CN1C(=O)COc2ccccc21)NCCCN1CCN(c2ccccc2F)CC1`, the “hERG current change (%, negative = inhibition) at 10uM” value is on record as -10.7%.

Consider `CN1CCN(C(N)=NC(=O)c2ccccc2)CC1`, for which the “hERG current change (%, negative = inhibition) at 10uM” value is 6.76%.

`CCn1c(CCNC(=O)c2cccs2)nnc1SCC(=O)Nc1cccc(Cl)c1`: the “hERG current change (%, negative = inhibition) at 10uM” value is listed as -64.5%.

On to `Cl.O=C(Cc1ccc(Cl)cc1)NCCN1CCCC1`, for which the “hERG current change (%, negative = inhibition) at 10uM” value is listed as -21.9%.

Consider `COc1ccc(CN2CCN(Cc3c[nH]c4ccccc34)CC2)cc1.O=C(O)C(=O)O`, for which the “hERG current change (%, negative = inhibition) at 10uM” value was -67.5%.

With `CC(=O)OCCNC(=O)c1cc2ccccc2oc1=O`, the “hERG current change (%, negative = inhibition) at 10uM” value turned out to be 9.06%.

In the case of `C/C(Cn1nc([N+](=O)[O-])cc1C)=N\NC(=O)COc1ccc(Cl)cc1Cl`, the “hERG current change (%, negative = inhibition) at 10uM” value is -66.3%.

Take `CN(C)CCOc1ccc2c(c1)Sc1ccccc1CC2=O.Cl`: the “hERG current change (%, negative = inhibition) at 10uM” value is listed as -64.8%.

For `COCCNc1nnnc2c1sc1nc(N3CCOCC3)c3c(c12)CC(C)(C)OC3`, the “hERG current change (%, negative = inhibition) at 10uM” value was -7.85%.

In the case of `Cn1c(N)c(C(=O)COc2ccc(Cl)cc2Cl)c(=O)n(C)c1=O`, the “hERG current change (%, negative = inhibition) at 10uM” value is on record as 2.07%.
